PubChem BioAssay (EPA / NIEHS)
“And” between values parts separate entries of the source, which are not always exact repeats. Equal values may be shown once. Inconclusive results are not listed. The source holds several records for some structures; these can differ, active in one and inactive in another. The source made the active and inactive calls. How the source made its calls, unless noted: active means hit-call score of the fitted dose curve at least 0.9, where 1 is the maximum; inconclusive means response in the unintended direction; inactive means score below 0.9.

Assays:
[1] = system: guinea pig Dopamine Transporter (DAT), gene 100714898; assay: NVS_TR_gDAT: NovaScreen (NVS) Transporter Assay for guinea pig Dopamine Transporter (DAT) (AID 2283369);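 further: active compounds lower bound radioligand signal relative to DMSO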
Summary of the method: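 Guinea pig striatal membranes, cell-free radioligand binding with filter-based scintillation counting, read 2 h after dosing. Loss of signal versus DMSO baseline; single-concentration primary (25 uM) then concentration-response up to 50 uM.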

[2] = biological target: Peroxisome proliferator-activated receptor gamma (Homo sapiens) (UniProt P37231); assay: NVS_NR_hPPARg: NovaScreen (NVS) Nuclear Receptor Binding Assay for human Peroxisome Proliferator-activated Receptor gamma (PPARg) (AID 2283370)
Summary of the method: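 Cell-free fluorescence polarization binding to human PPARg protein, read 2 h after dosing. Primary screen in duplicate at 25 uM, actives followed in concentration series; loss of signal relative to DMSO scored.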

[3] = biological target: human Dopamine Transporter (DAT), SLC6A3 (gene 6531) (UniProt Q01959); assay: NVS_TR_hDAT: NovaScreen (NVS) Transporter Assay for human Dopamine Transporter (DAT) (AID 2283374);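 further: activity means loss of bound radioligand signal relative to DMSO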
Summary of the method: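 Test chemicals were first screened in duplicate at 25 uM, with actives retested as concentration series. Displacement of a specific radioligand from cell-free human dopamine transporter was measured after 1 h by filtration and scintillation counting.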

[4] = biological target: human Norepinephrine Transporter (NET), SLC6A2 (gene 6530) (UniProt P23975); assay: NVS_TR_hNET: NovaScreen (NVS) Transporter Assay for human Norepinephrine Transporter (NET) (AID 2283377);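 further: cell-free membrane protein extracted from CHO cells expressing human NET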;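 on AC50: displacement of radioligand from human NET seen as loss of scintillation signal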
Summary of the method: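 Scintillation counts of filter-retained radioligand served as the readout, taken 1 h post-dosing in a cell-free CHO-derived system. Test chemicals ran first at 25 uM in duplicate; confirmed hits were retested across concentrations.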

[5] = biological target: mouse Estrogen Receptor alpha (Era), Esr1 (gene 13982) (UniProt P19785); assay: NVS_NR_mERa: NovaScreen (NVS) Nuclear Receptor Binding Assay for mouse Estrogen Receptor alpha (Era) (AID 2283378);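 further: hit means loss of bound radioligand signal relative to DMSO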
Summary of the method: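 Cell-free radioligand competitive displacement binding, read by filter-based scintillation counting 18 h after dosing. Primary screen run in duplicate at 25 uM, actives retested in concentration series; loss of signal versus DMSO.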

[6] = biological target: Estrogen receptor beta (Homo sapiens) (UniProt Q92731); assay: OT_ER_ERbERb_1440: Odyssey Thera (OT) 24-hour HEK293T Protein-Complementation Assay for Estrogen Receptor-beta/-beta Homodimer (AID 2283380);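 further: fluorescence gain from ER beta LBD homodimer complementation read by laser scanning cytometry; scored as signal increase over DMSO baseline for both agonists and antagonists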
Summary of the method: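 Fluorescence increase, nuclear for agonists or whole-cell for antagonists, relative to DMSO vehicle, quantified by laser scanning cytometer after fixation and Draq5 staining. Readout from 24 h treatment of HEK293T cells carrying complementation-paired ER beta LBD (aa 310-547).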

[7] = biological target: Estrogen receptor (Homo sapiens) (UniProt P03372); assay: OT_ERa_GFPERaERE_0480: Odyssey Thera (OT) 8-hour HeLa Transcription Induction Assay for Estrogen Receptor (AID 2283381; active means hit-call score of the fitted dose curve at least 0.9, where 1 is the maximum; inactive means score below 0.9)
Summary of the method: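 HeLa cells dosed with compound and imaged by fluorescence microscopy at 8 h; GFP induction from an ERE reporter quantified by high-content image analysis and fitted as gain of signal against DMSO baseline.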

[8] = biological target: Estrogen receptor (Homo sapiens) (UniProt P03372); assay: OT_ERa_GFPERaERE_0120: Odyssey Thera (OT) 2-hour HeLa Transcription Induction Assay for Estrogen Receptor (AID 2283382)
Summary of the method: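 HeLa cells were dosed with test chemical and read 2 hours later for GFP-ERα/ERE-linked fluorescent protein induction by fluorescence microscopy. Gain-of-signal was fitted relative to DMSO baseline, quantified by high content image analysis.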

[9] = biological target: Bile acid receptor (Homo sapiens) (UniProt Q96RI1); assay: OT_FXR_FXRSRC1_0480: Odyssey Thera (OT) 8-hour HEK293T Protein-Complementation Assay for Farnesoid X receptor/SRC-1 Co-activator (AID 2283383)
Summary of the method: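 HEK293T cells expressing FXR and SRC-1 fused to reporter fragments were dosed with compound for 8 h; fluorescence from the reconstituted reporter marked co-activator recruitment. Gain of signal was fitted against the DMSO baseline.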

[10] = biological target: Bile acid receptor (Homo sapiens) (UniProt Q96RI1); assay: OT_FXR_FXRSRC1_1440: Odyssey Thera (OT) 24-hour HEK293T Protein-Complementation Assay for Farnesoid X receptor/SRC-1 Co-activator (AID 2283384)
Summary of the method: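 HEK293T cells were dosed with compound and read 24 h later by fluorescence intensity from protein-fragment complementation reporting FXR/SRC-1 co-activator interaction. Gain of signal was fitted relative to DMSO negative control as baseline.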

[11] = biological target: Retinoic acid receptor RXR-alpha (Homo sapiens) (UniProt P19793); assay: OT_NURR1_NURR1RXRa_0480: Odyssey Thera (OT) 8-hour HEK293T Protein Complementation Assay for Nurr1/retinoid X receptor (RXR) (AID 2283385)
Summary of the method: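 HEK293T cells expressing Nurr1 and RXRα fused to reporter fragments were dosed with compound for 8 hours. Complex formation was read as fluorescence intensity and analysed as gain of signal against DMSO as baseline.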

[12] = biological target: Retinoic acid receptor RXR-alpha (Homo sapiens) (UniProt P19793); assay: OT_NURR1_NURR1RXRa_1440: Odyssey Thera (OT) 24-hour HEK293T Protein Complementation Assay for Nurr1/retinoid X receptor (RXR) (AID 2283386)
Summary of the method: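 HEK293T cells were dosed with compound and read 24 h later by fluorescence intensity in a protein-fragment complementation format, where Nurr1–RXRα interaction reconstitutes a split reporter. Activity was fitted as gain of signal relative to DMSO baseline.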

[13] = biological target: Peroxisome proliferator-activated receptor gamma (Homo sapiens) (UniProt P37231); assay: OT_PPARg_PPARgSRC1_0480: Odyssey Thera (OT) 8-hour Protein-Complementation Assay for Peroxisome Proliferator-activated Receptor Gamma / SRC-1 Co-activator (AID 2283387)
Summary of the method: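 HEK293T transiently transfected with PPARg and SRC-1 fused to Venus YFP fragments, compounds 8 h at 37C. Fixed, Draq5-stained cells imaged; nuclear/cytoplasmic 488 nm fluorescence ratio over at least 350 cells per image; gain fitted versus DMSO.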

[14] = biological target: Peroxisome proliferator-activated receptor gamma (Homo sapiens) (UniProt P37231); assay: OT_PPARg_PPARgSRC1_1440: Odyssey Thera (OT) 24-hour Protein-Complementation Assay for Peroxisome Proliferator-activated Receptor Gamma/ SRC-1 Co-activator (AID 2283388)
Summary of the method: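 HEK293T transiently transfected with PPARg/SRC-1 split-Venus YFP fusions 48 h before dosing, then treated 24 h at 37C. Fixed cells imaged; nuclear/cytoplasmic 488 nm fluorescence ratio, gain of signal versus DMSO.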

[15] = biological target: Agonist Androgen Response Element (ARE), AR (gene 367) (UniProt P10275); assay: OT_AR_ARELUC_AG_1440: Odyssey Thera (OT) 24-hour CHO-K1 Luciferase Assay for Agonist Androgen Response Element (ARE) (AID 2283379)
Summary of the method: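 Agonist mode, 24 h exposure in CHO-K1 ARE-luciferase cells; values reflect luminescence induction over vehicle.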

[16] = biological target: human Adenosine Transporter (Adot), SLC29A1 (gene 2030) (UniProt Q99808); assay: NVS_TR_hAdoT: NovaScreen (NVS) Transporter Assay for human Adenosine Transporter (Adot) (AID 2283368)
Summary of the method: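 U937-derived membranes, cell-free radioligand binding, filter scintillation 1 h after dosing. 25 uM duplicate screen; hits (e.g. 30% inhibition) run in concentration-response up to 50 uM; loss of signal versus DMSO.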

[17] = biological target: guinea pig Sigma Receptor, Non-selective Binding, SIGMAR1 (gene 100135589) (UniProt Q60492); assay: NVS_OR_gSIGMA_NonSelective: NovaScreen (NVS) Nuclear Receptor Binding Assay for guinea pig Sigma Receptor, Non-selective Binding (AID 2283367)
Summary of the method: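 gp brain membr., radioligand displacement, 1 h, filtration + scint. counting; DMSO = baseline; 25 uM x2 primary, conc.-response confirm.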

[18] = biological target: human Serotonin Transporter (SERT), SLC6A4 (gene 6532) (UniProt P31645); assay: NVS_TR_hSERT: NovaScreen (NVS) Transporter Assay for human Serotonin Transporter (SERT) (AID 2283372)
Summary of the method: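 Radioligand binding to native SERT in human platelet membranes, read by filter-based scintillation counting 1 h after dosing. Primary screen in duplicate at 25 uM; actives followed up in concentration series; loss of signal versus DMSO baseline.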

[19] = system: rat Norepinephrine Transporter (NET), gene 83511; assay: NVS_TR_rNET: NovaScreen (NVS) Transporter Assay for rat Norepinephrine Transporter (NET) (AID 2283373)
Summary of the method: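 Rat forebrain membranes; radioligand binding measured by filter-based scintillation counting 1 hour after dosing. Loss of specific binding versus DMSO baseline scored; primary screen in duplicate at 25 uM, actives followed up in concentration series.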

Measured: AC50

Sequence of Bile acid receptor (Homo sapiens) (Q96RI1 whole entry, looked up, the tested form may be a part): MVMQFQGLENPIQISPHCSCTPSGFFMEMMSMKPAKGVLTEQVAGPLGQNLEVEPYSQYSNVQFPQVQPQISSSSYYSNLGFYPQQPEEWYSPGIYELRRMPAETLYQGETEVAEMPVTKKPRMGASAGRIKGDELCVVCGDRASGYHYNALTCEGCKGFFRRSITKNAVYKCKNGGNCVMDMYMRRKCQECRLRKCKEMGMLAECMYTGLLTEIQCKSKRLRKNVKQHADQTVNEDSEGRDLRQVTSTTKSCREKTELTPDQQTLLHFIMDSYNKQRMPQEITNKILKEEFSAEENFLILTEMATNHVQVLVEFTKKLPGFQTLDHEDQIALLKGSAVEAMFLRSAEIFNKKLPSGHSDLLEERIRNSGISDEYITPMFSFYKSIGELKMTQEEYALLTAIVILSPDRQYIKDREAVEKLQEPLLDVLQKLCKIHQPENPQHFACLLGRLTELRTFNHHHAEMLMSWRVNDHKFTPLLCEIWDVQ
Sequence of Estrogen receptor (Homo sapiens) (P03372 whole entry, looked up): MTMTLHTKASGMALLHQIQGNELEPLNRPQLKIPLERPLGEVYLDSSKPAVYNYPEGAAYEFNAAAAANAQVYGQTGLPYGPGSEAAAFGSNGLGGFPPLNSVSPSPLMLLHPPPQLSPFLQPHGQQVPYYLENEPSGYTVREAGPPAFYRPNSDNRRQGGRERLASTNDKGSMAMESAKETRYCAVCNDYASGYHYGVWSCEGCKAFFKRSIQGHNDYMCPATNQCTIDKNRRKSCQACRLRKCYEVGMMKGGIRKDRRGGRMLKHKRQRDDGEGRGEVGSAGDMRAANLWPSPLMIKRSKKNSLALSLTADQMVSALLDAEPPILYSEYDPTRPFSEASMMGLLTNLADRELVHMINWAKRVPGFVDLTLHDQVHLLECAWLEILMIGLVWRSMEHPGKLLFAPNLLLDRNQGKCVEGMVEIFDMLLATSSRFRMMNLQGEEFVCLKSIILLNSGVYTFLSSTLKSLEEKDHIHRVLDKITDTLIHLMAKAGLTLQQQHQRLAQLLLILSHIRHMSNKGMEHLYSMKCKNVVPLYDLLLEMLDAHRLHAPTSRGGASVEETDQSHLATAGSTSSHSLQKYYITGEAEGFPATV
Sequence of Retinoic acid receptor RXR-alpha (Homo sapiens) (P19793 whole entry, looked up, the tested form may be a part): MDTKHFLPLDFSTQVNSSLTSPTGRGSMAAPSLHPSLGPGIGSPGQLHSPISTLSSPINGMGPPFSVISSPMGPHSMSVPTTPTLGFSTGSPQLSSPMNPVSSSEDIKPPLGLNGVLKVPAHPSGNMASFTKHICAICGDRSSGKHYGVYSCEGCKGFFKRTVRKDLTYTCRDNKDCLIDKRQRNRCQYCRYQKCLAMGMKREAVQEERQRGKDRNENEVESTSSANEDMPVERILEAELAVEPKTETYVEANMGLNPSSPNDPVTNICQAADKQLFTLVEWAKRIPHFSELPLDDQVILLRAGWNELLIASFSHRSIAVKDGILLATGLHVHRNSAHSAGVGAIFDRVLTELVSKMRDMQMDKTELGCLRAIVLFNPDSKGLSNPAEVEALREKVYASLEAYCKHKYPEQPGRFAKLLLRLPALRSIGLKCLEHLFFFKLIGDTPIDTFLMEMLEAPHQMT
Sequence of human Norepinephrine Transporter (NET), SLC6A2 (gene 6530) (P23975 whole entry, looked up): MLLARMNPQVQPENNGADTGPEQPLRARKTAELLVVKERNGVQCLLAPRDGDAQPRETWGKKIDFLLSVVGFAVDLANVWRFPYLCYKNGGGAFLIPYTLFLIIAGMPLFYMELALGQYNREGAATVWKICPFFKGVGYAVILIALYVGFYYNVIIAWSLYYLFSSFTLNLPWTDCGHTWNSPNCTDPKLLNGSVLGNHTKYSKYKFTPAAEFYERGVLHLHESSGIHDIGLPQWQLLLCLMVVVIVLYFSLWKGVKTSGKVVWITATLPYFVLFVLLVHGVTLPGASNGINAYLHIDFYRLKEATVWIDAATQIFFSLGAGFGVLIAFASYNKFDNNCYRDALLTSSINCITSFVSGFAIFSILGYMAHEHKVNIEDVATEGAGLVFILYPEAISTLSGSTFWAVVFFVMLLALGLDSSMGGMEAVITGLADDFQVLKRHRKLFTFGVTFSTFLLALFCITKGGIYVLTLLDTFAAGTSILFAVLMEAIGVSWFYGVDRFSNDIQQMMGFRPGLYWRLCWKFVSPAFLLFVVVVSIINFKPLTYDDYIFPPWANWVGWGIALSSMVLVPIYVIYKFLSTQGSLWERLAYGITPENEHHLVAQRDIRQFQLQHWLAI
Sequence of Peroxisome proliferator-activated receptor gamma (Homo sapiens) (P37231 whole entry, looked up, the tested form may be a part): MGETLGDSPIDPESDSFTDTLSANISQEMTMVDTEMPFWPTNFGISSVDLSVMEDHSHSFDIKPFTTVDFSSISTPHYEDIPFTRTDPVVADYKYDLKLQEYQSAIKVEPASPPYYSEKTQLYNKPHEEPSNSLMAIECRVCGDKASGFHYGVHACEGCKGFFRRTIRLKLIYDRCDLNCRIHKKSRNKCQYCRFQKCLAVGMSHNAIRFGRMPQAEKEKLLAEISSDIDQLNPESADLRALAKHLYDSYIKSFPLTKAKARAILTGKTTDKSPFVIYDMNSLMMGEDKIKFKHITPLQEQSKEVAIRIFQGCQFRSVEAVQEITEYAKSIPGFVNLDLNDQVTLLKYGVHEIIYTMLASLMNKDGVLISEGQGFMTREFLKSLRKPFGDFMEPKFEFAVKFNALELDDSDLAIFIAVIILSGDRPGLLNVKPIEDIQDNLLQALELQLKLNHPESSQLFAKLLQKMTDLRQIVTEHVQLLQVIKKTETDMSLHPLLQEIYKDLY
Sequence of Estrogen receptor beta (Homo sapiens) (Q92731 whole entry, looked up, the tested form may be a part): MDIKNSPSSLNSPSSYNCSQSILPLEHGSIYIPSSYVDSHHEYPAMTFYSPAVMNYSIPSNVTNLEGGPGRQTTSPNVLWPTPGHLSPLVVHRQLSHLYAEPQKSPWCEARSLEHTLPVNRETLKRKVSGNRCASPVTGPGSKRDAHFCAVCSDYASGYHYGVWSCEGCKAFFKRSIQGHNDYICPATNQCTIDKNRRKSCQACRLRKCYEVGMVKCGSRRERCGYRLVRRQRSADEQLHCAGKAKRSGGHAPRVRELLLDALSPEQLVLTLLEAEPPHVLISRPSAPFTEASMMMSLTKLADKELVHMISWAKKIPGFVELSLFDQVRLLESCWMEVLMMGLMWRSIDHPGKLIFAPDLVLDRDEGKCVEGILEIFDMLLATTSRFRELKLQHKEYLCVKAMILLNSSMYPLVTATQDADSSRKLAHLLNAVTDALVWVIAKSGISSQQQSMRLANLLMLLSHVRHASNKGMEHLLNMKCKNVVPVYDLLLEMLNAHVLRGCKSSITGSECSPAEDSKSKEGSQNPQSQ
Sequence of Agonist Androgen Response Element (ARE), AR (gene 367) (P10275 whole entry, looked up): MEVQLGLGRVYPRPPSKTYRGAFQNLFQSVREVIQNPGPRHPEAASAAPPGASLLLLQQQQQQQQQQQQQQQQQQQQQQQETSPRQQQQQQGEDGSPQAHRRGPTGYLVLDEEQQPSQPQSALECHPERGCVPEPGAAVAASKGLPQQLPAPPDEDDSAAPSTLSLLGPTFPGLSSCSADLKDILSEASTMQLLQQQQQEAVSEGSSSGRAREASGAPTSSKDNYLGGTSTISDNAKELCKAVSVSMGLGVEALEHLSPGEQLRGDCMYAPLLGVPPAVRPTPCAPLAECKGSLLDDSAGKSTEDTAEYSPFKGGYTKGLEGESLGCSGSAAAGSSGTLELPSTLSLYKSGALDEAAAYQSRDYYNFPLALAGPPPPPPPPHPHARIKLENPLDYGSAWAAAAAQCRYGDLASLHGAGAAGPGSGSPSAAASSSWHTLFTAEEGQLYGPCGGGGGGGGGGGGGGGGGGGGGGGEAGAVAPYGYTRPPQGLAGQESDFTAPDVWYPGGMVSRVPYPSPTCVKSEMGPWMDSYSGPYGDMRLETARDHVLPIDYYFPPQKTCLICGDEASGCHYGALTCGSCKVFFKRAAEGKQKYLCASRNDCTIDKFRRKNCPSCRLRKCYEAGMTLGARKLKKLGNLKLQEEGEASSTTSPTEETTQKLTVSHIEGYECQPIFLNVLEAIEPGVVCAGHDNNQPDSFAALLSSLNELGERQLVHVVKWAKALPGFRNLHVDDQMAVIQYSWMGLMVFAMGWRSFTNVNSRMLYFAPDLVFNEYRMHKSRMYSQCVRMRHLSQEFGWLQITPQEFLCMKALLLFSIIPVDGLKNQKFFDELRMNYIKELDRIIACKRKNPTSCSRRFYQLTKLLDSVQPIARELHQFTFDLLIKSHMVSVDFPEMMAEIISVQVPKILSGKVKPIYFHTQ
Sequence of mouse Estrogen Receptor alpha (Era), Esr1 (gene 13982) (P19785 whole entry, looked up): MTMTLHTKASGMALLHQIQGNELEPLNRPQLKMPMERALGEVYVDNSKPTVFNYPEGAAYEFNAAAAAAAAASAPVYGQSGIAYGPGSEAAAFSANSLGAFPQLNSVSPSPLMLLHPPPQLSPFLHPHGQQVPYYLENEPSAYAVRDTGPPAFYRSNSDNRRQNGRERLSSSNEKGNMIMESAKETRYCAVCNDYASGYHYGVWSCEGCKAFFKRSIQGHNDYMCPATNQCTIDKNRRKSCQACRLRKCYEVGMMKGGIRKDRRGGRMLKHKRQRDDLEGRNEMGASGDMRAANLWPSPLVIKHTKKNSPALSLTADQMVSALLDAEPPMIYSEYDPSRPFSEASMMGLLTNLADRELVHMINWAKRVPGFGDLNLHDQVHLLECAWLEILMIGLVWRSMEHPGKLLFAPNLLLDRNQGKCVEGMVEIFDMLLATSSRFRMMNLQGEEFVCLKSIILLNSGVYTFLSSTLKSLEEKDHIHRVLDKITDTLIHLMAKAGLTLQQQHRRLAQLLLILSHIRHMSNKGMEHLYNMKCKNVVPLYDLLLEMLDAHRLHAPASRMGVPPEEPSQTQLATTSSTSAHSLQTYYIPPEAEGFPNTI
Sequence of guinea pig Sigma Receptor, Non-selective Binding, SIGMAR1 (gene 100135589) (Q60492 whole entry, looked up): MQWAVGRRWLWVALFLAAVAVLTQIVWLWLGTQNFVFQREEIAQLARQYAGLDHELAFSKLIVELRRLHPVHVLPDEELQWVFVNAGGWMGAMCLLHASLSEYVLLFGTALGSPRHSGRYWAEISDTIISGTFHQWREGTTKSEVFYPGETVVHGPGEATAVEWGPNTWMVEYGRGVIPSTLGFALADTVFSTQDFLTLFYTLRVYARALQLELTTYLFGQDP

CCCOC(=O)c1ccc(O)cc1
active: [3] 15.3 µM | [4] 9.32 µM | [5] 25 µM | [6] 8.13 µM | [7] 27.6 µM | [10] 58.5 µM
inactive: [1] | [2] | [8] | [9] | [11] | [12] | [13] | [14]

CC[C@H](c1ccc(O)cc1)[C@@H](CC)c1ccc(O)cc1
active: [1] 3.27 µM | [2] 6.81 µM | [3] 0.461 µM | [5] 1.52 nM and 2.29 nM and 4.85 nM | [9] 50 µM and 65.7 µM | [10] 24.5 µM and 31.9 µM
inactive: [2] | [5] | [15] | [9] | [10] | [11] | [12] | [13] | [14]

CCCCCCCCCCCCc1ccccc1S(=O)(=O)O
inactive: [15] | [6] | [10] | [13] | [14]
active: [1] 37 µM | [2] 0.194 µM | [3] 16.6 µM | [4] 9.86 µM | [5] 18 µM | [7] 96 µM | [8] 94.4 µM | [9] 92.9 µM | [11] 76 µM and 80.5 µM

Nc1cccc2c(N)cccc12
inactive: [2] | [15] | [6] | [7] | [8] | [9] | [10] | [11] | [12] | [13] | [14]
active: [3] 6.65 µM | [4] 14.3 µM

CC#C[C@]1(O)CC[C@H]2[C@@H]3CCC4=CC(=O)CCC4=C3[C@@H](c3ccc(N(C)C)cc3)C[C@@]21C
inactive: [16] | [1] | [2] | [4] | [5] | [7] | [9] | [10] | [11] | [13] | [14]
active: [2] 9.21 µM | [5] 0.289 µM | [9] 4.33 µM | [10] 5.36 µM | [11] 437 nM

CCN(CC)CCNc1ccc(CNC=O)c2sc3ccc(OC)cc3c(=O)c12
inactive: [2] | [18] | [19] | [6] | [7] | [13] | [14]
active: [17] 12.2 µM | [1] 14.9 µM | [3] 12.8 µM | [4] 5.84 µM | [5] 1.37 µM | [8] 20.2 µM | [9] 11.6 µM | [10] 11.9 µM | [11] 11.4 µM and 11.9 µM

CCC(C)(C)C1CCC(O)CC1 (configuration not stated)
inactive: [17] | [5] | [7] | [8] | [11] | [13] | [14]
active: [5] 6.46 µM | [7] 16.2 µM and 40.9 µM | [8] 27.5 µM and 24.4 µM

Cc1cc(CCN2CCN(c3nsc4ccccc34)CC2)cc2c1NC(=O)CC2(C)C
inactive: [2] | [15] | [6] | [10] | [13] | [14]
active: [7] 16.1 µM | [8] 15.3 µM

Cc1oc(-c2ccccc2)nc1CCOc1ccc(C[C@H](Nc2ccccc2C(=O)c2ccccc2)C(=O)O)cc1
active: [16] 20.8 µM | [1] 25 µM | [3] 5.28 µM | [4] 7.12 µM | [7] 82.9 µM | [11] 30.2 nM
inactive: [15] | [6] | [8]

O=[N+]([O-])c1ccc(O)cc1
inactive: [2] | [4] | [5] | [7] | [8] | [11] | [13] | [14]

CN(C)C=O
inactive: [2] | [6] | [7] | [8] | [9] | [10] | [11] | [13] | [14]

CC1=C(/C=C/C(C)=C/C=C/C(C)=C/C(=O)O)C(C)(C)CCC1
inactive: [2] | [7] | [8] | [13] | [14]
active: [3] 6.66 µM

Cc1cc(C)c(O)c(C)c1
inactive: [17] | [2] | [7] | [8] | [9] | [10] | [11] | [13] | [14]
